PubChem BioAssay (Tox21)
Values joined by “and” are separate entries in the source; they are usually repeats but may differ in a detail not shown here. Identical values can stand only once. Values without a mark were called inactive. Inconclusive results are not listed. Where a call stands in place of a potency, no number is given. Active and inactive are the calls of the source. Unless noted, the call rests on the fitted dose curve; in most records, active means well fitted curve in the direction sought with a large enough effect in the repeat runs; inconclusive means weak or mixed curves; inactive means no such curve, though single readings can be large; an effect the other way counts as inactive or inconclusive.

What was measured:
[1] = qHTS assay to identify small molecule agonists of H2AX - cell viability counter screen (AID 1224847; calls by dose curve; further: nearly all actives have a fitted effect of over 30% in size; further: potency means the concentration at half of the fitted maximal effect)
Summary of the method: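 For this counter screen, overnight-attached CHO-K1 cells received test compounds (15 concentrations, 0.76% DMSO final); 3 hr later at 37C, CellTiter-Glo reagent was added and luminescence recorded after 30 min at room temperature.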

[2] = qHTS assay to identify small molecule antagonists of the estrogen related receptor (ERR) signaling pathway from Tox21 library (AID 1224848); further: nearly all actives have a fitted effect of over 50% in size; further: potency means the concentration at half of the fitted maximal effect
Summary of the method: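 Screening used an ERR reporter line supplied by NTP, exposed for 18 h at 37 C to library compounds delivered in DMSO. Signal was luciferase luminescence developed with ONE-Glo at room temperature for 30 min.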

[3] = qHTS assay to identify small molecule agonists of the estrogen related receptor (ERR) signaling pathway from Tox21 library (AID 1224849; calls by dose curve; further: nearly all actives have a fitted effect of over 15% in size); conditions: ERR reporter cell line, ONE-Glo luciferase, 18 h; at 92.4 µM (top of the series) unless noted
Summary of the method: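 ERR cells, 6 h pre-incubation 37 C/5% CO2; cpd in DMSO pinned; 18 h 37 C; ONE-Glo added, 30 min RT; luminescence read. Agonist mode, qHTS.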

[4] = qHTS RealTime-Glo MT Cell Viability Assay in HepG2 cells - 24 hour (AID 1224867); further: nearly all actives have a fitted effect of over 50% in size; further: potency means the concentration at half of the fitted maximal effect
Summary of the method: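 HepG2 cells were seeded at 600 cells/well together with NanoLuc luciferase and a cell-permeant prosubstrate, preincubated 5 h at 37 C/5% CO2, then pin-dosed with compounds in DMSO. Nonlytic luminescence from viable cells was read at each time point.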

[5] = qHTS RealTime-Glo MT Cell Viability Assay in HEK293 cells - 32 hour (AID 1224868); further: nearly all actives have a fitted effect of over 50% in size; further: potency means the concentration at half of the fitted maximal effect
Summary of the method: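 HEK293 cells were seeded at 600 cells/well together with NanoLuc luciferase and cell-permeant prosubstrate, preincubated 5 h at 37 C/5% CO2, then given compound in DMSO by pintool. Luminescence from viable-cell prosubstrate reduction was read repeatedly over 40 h.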

[6] = A CellTox Green Cytotoxicity Assay to monitor cytotoxicity in HEK293 cells - 0 hour (AID 1224869); further: nearly all actives have a fitted effect of over 50% in size
Summary of the method: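 Nonlytic real-time cytotoxicity: HEK293 + CellTox Green reagent plated, 5 h preincubation, pintool compound addition (23 nL in DMSO), 37 C for 40 h, fluorescence measured at successive time points.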

[7] = qHTS RealTime-Glo MT Cell Viability Assay in HepG2 cells - 40 hour (AID 1224870); further: nearly all actives have a fitted effect of over 50% in size; further: potency means the concentration at half of the fitted maximal effect
Summary of the method: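 HepG2 cells mixed with RealTime-Glo MT reagents (NanoLuc plus cell-permeant prosubstrate) were seeded at 600 cells/well, incubated 5 h at 37 C/5% CO2, then pinned with compounds in DMSO; nonlytic luminescence tracked viability during 40 h treatment.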

[8] = qHTS assay to identify small molecule agonists of H2AX (AID 1224845; active means well fitted activation curve with a large enough effect in the signal ratio in the repeat runs, not every such curve was filed as active; the % refers to the signal ratio; further: potency means the concentration at half of the fitted maximal effect)
Summary of the method: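 Wild-type CHO-K1 cells plated overnight, then exposed 3 hr at 37C to compounds at 15 concentrations (0.76% DMSO). Lysed, then HTRF anti-pH2AX(S139)-cryptate/anti-H2AX-d2 detection after 24 hr at room temperature; emissions 665 and 620 nm.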

[9] = qHTS assay to identify small molecule agonists of the hypoxia (HIF-1) signaling pathway (AID 1224846; active means well fitted activation curve with a large enough effect in the signal ratio in the repeat runs, not every such curve was filed as active; the % refers to the signal ratio)
Summary of the method: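 Cell line: CellSensor HRE-bla ME-180; 2,000 cells/well; 0.5% dialyzed FBS; 5 h preincubation; DMSO compound pin transfer; 17 h, 37C, 5% CO2; CCF4-AM added; bla FRET signal scored for activation.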

[10] = qHTS assay to identify small molecule agonists of the hypoxia (HIF-1) signaling pathway - cell viability counter screen (AID 1224844; calls by dose curve; further: nearly all actives have a fitted effect of over 50% in size; further: potency means the concentration at half of the fitted maximal effect)
Summary of the method: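 ME-180 HRE-bla cells, 2,000/well, 0.5% dialyzed FBS; 5 hr settle, 17 hr compound at 37C/5% CO2; CCF4-AM reporter read first, then CellTiter-Glo luminescence after 30 min RT.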

Row | Structure (SMILES) | Potency [1] | Potency [2] | activity change, positive = activation [3] | Potency [4] | Potency [5] | Potency [6] | Potency [7] | Potency [8] | Potency [9] | Potency [10]
1 | CCCCCCC[CH2][Sn]([Cl])([Cl])[CH2]CCCCCCC | inactive | 61.1 µM (active) | -59.9% | inactive | inactive | inactive | inactive | – | – | –
2 | O=S1(=O)OCC2C(CO1)C1(Cl)C(Cl)=C(Cl)C2(Cl)C1(Cl)Cl (stereo not drawn) | inactive | – | – | – | 21.9 µM (active) | inactive | inactive | inactive | inactive | –
3 | CCCCC/C=C\C/C=C\C/C=C\C/C=C\CCCC(=O)NCC(=O)O | – | – | – | inactive | inactive | inactive | inactive | – | – | inactive
4 | O=C1C2(Cl)C3(Cl)C4(Cl)C(Cl)(Cl)C5(Cl)C3(Cl)C1(Cl)C5(Cl)C24Cl (stereo not drawn) | 49.6 µM (active) and 96.5 µM (active) | 26.9 µM (active) and 58.5 µM (active) | -74.4% and -66.3% | 42.9 µM (active) and 46.9 µM (active) | 19.2 µM (active) and 41.8 µM (active) | inactive | 54 µM (active) and 46.9 µM (active) | – | – | 21.5 µM (active)
5 | Oc1cccc(Cl)c1Cl | inactive | – | -30.2% | inactive | – | – | inactive | inactive | inactive | –
6 | CCCCCCCc1ccc(O)cc1 | 50.5 µM (active) | – | – | – | 19.5 µM (active) | inactive | inactive | – | – | –
7 | Nc1ccccc1-c1ccccc1 | inactive | 27.1 µM (active) | -40.4% | inactive | inactive | inactive | inactive | inactive | inactive | –
8 | c1ccc(Nc2ccc(Nc3ccccc3)cc2)cc1 | – | inactive | -22.9% | inactive | 21.8 µM (active) | – | inactive | – | – | inactive
9 | CC(=O)[O][Sn]([c]1ccccc1)([c]1ccccc1)[c]1ccccc1 | 0.142 µM (active) | 0.077 µM (active) | -74% | – | 0.0389 µM (active) | inactive | – | 0.101 µM (active) | – | –
10 | CO/N=C(/C1=NOCCO1)c1ccccc1Oc1ncnc(Oc2ccccc2Cl)c1F | 12.7 µM (active) | – | – | – | – | – | – | inactive | inactive | –
11 | CC[C@H](C)[C@H]1O[C@]2(C=C[C@@H]1C)C[C@@H]1C[C@@H](C/C=C(\C)[C@@H](O[C@H]3C[C@H](OC)[C@@H](O[C@H]4C[C@H](OC)[C@@H](NC)[C@H](C)O4)[C@H](C)O3)[C@@H](C)/C=C/C=C3\CO[C@@H]4[C@H](O)C(C)=C[C@@H](C(=O)O1)[C@]34O)O2 | 16 µM (active) | – | – | 9.77 µM (active) | 4.9 µM (active) | inactive | 9.77 µM (active) | – | – | 21.9 µM (active)
12 | [C-]1=CC=CC1.[Cl][Zr+2][Cl].c1cc[cH-]c1 | inactive | – | – | – | – | inactive | – | – | – | inactive
13 | CCCCON=O | inactive | inactive | -4.4% | inactive | inactive | inactive | inactive | inactive | inactive | –
14 | Oc1ccc([C@H]2CNCc3c2ccc(O)c3O)cc1O | inactive | inactive | -4.81% [at 42.5 µM] | – | inactive | inactive | – | – | – | inactive
15 | Clc1ccc(C(Cl)(Cl)Cl)cc1Cl | inactive | – | – | – | 33.9 µM (active) | inactive | – | – | – | 24 µM (active)
16 | Nc1ccc(N=Nc2ccccc2)cc1 | – | inactive | 69.2% (active) | inactive | – | inactive | – | – | – | –
17 | C1=CCC=C1 | inactive | – | – | – | – | inactive | inactive | – | – | inactive
18 | O=C(N[C@@H]1N=C(c2ccccc2F)c2cccc3c2N(CC3)C1=O)c1cc2ccccc2[nH]1 | inactive | – | – | – | inactive | – | – | – | – | inactive
19 | N#Cc1sc2c(=O)c3ccccc3c(=O)c=2sc1C#N | 101 µM (active) | 61.1 µM (active) | -74.5% | 11 µM (active) | 17.4 µM (active) | – | 11 µM (active) | – | – | 4.9 µM (active)
20 | BrCC(Br)(Br)Br | inactive | inactive | 15.6% | inactive | 45.3 µM (active) | inactive | inactive | inactive | inactive | –
21 | C=C(C)C(=O)[O][Sn]([CH2]CCC)([CH2]CCC)[CH2]CCC | 0.713 µM (active) | 0.486 µM (active) | -73.3% | 0.436 µM (active) | 0.275 µM (active) | inactive | 0.195 µM (active) | – | – | 0.692 µM (active)
22 | O=[N+]([O-])c1cc(C(F)(F)F)c(Cl)c([N+](=O)[O-])c1Nc1ncc(C(F)(F)F)cc1Cl | 50.5 µM (active) | – | – | 21.9 µM (active) | 1.74 µM (active) | inactive | 11 µM (active) | – | – | 6.92 µM (active)
23 | ClC1=C(Cl)[C@]2(Cl)[C@H]3[C@H]([C@@H]4C=C[C@H]3C4)[C@@]1(Cl)C2(Cl)Cl | 89.8 µM (active) | – | – | 54.9 µM (active) | 48.9 µM (active) and 49 µM (active) | inactive | inactive | – | – | 43.6 µM (active)
24 | CN1CCc2cc(Cl)c(O)cc2[C@H]2c3ccccc3CC[C@@H]21 | inactive | inactive | 0.522% [at 42.5 µM] | inactive | – | inactive | inactive | inactive | inactive | –
